Data from the supplement of paper PMC7411054.

Key:
Conditions in all cases: treatment time: 24 h
A549-ACTB-RAB5A [1] = test: lowest phenotypically active concentration; higher = less potent
Procedure, shortened: (§1)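 Cells from fifteen gene-edited reporter lines (A549, HepG2 and WPMY1) were treated for 24 h at 0.3, 1, 3 or 9 µM and imaged live, four wells per condition. Features were normalised per well to solvent control wells. A condition deviated if ≥3 of 4 wells passed the 95th percentile of control Euclidean distances and was reproducible if its median replicate Pearson correlation beat the 95th percentile of non-replicates; phenotypic activity needed both.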

A549-GM130-SQSTM1 [2] = test: as above
Procedure, shortened: as §1

A549-TUBA1B-RELA [3] = test: as above
Procedure, shortened: as §1

HepG2-ACTB-RAB5A [4] = test: as above
Procedure, shortened: as §1

A549-ACTB-RAB5A [5] = test: phenotypically active (imaging signature differs from DMSO and reproducible) at any of 0.3-9 uM (binary (1 = active, 0 = inactive)); higher = active
Procedure, shortened: as §1

A549-CANX-COX4 = test: as above
Procedure, shortened: as §1

A549-GM130-SQSTM1 [6] = test: as above
Procedure, shortened: as §1

A549-TP53BP1-CLTA = test: as above
Procedure, shortened: as §1

A549-TUBA1B-RELA [7] = test: as above
Procedure, shortened: as §1

HepG2-ACTB-RAB5A [8] = test: as above
Procedure, shortened: as §1

HepG2-CANX-COX4 = test: as above
Procedure, shortened: as §1

HepG2-GM130-SQSTM1 = test: as above
Procedure, shortened: as §1

HepG2-TP53BP1-CLTA = test: as above
Procedure, shortened: as §1

HepG2-TUBA1B-RELA = test: as above
Procedure, shortened: as §1

WPMY1-ACTB-RAB5A = test: as above
Procedure, shortened: as §1

WPMY1-CANX-COX4 = test: as above
Procedure, shortened: as §1

WPMY1-GM130-SQSTM1 [9] = test: as above
Procedure, shortened: as §1

WPMY1-TP53BP1-CLTA = test: as above
Procedure, shortened: as §1

WPMY1-TUBA1B-RELA = test: as above
Procedure, shortened: as §1

WPMY1-GM130-SQSTM1 [10] = test: lowest phenotypically active concentration; higher = less potent
Procedure, shortened: as §1

## O=C1Cc2cc(CCN3CCN(c4nsc5ccccc45)CC3)c(Cl)cc2N1 [ziprasidone]
A549-ACTB-RAB5A [1]
  lowest phenotypically active concentration: 9 µM
A549-GM130-SQSTM1 [2]
  lowest phenotypically active concentration: 9 µM
A549-TUBA1B-RELA [3]
  lowest phenotypically active concentration: 9 µM
HepG2-ACTB-RAB5A [4]
  lowest phenotypically active concentration: 3 µM
A549-ACTB-RAB5A [5]
  phenotypically active: 1 (active)
A549-CANX-COX4
  phenotypically active: 0 (inactive)
A549-GM130-SQSTM1 [6]
  phenotypically active: 1 (active)
A549-TP53BP1-CLTA
  phenotypically active: 0 (inactive)
A549-TUBA1B-RELA [7]
  phenotypically active: 1 (active)
HepG2-ACTB-RAB5A [8]
  phenotypically active: 1 (active)
HepG2-CANX-COX4
  phenotypically active: 0 (inactive)
HepG2-GM130-SQSTM1
  phenotypically active: 1 (active)
HepG2-TP53BP1-CLTA
  phenotypically active: 1 (active)
HepG2-TUBA1B-RELA
  phenotypically active: 1 (active)
WPMY1-ACTB-RAB5A
  phenotypically active: 0 (inactive)
WPMY1-CANX-COX4
  phenotypically active: 0 (inactive)
WPMY1-GM130-SQSTM1 [9]
  phenotypically active: 0 (inactive)
WPMY1-TP53BP1-CLTA
  phenotypically active: 0 (inactive)
WPMY1-TUBA1B-RELA
  phenotypically active: 0 (inactive)

## CC1=C(/C=C/C(C)=C\C=C\C(C)=C\C(=O)O)C(C)(C)CCC1 [tretinoin]
A549-ACTB-RAB5A [1]
  lowest phenotypically active concentration: 3 µM
A549-GM130-SQSTM1 [2]
  lowest phenotypically active concentration: 3 µM
A549-TUBA1B-RELA [3]
  lowest phenotypically active concentration: 3 µM
HepG2-ACTB-RAB5A [4]
  lowest phenotypically active concentration: 1 µM
WPMY1-GM130-SQSTM1 [10]
  lowest phenotypically active concentration: ≤ 0.3 µM
A549-ACTB-RAB5A [5]
  phenotypically active: 1 (active)
A549-CANX-COX4
  phenotypically active: 0 (inactive)
A549-GM130-SQSTM1 [6]
  phenotypically active: 1 (active)
A549-TP53BP1-CLTA
  phenotypically active: 0 (inactive)
A549-TUBA1B-RELA [7]
  phenotypically active: 1 (active)
HepG2-ACTB-RAB5A [8]
  phenotypically active: 1 (active)
HepG2-CANX-COX4
  phenotypically active: 1 (active)
HepG2-GM130-SQSTM1
  phenotypically active: 1 (active)
HepG2-TP53BP1-CLTA
  phenotypically active: 0 (inactive)
HepG2-TUBA1B-RELA
  phenotypically active: 0 (inactive)
WPMY1-ACTB-RAB5A
  phenotypically active: 1 (active)
WPMY1-CANX-COX4
  phenotypically active: 1 (active)
WPMY1-GM130-SQSTM1 [9]
  phenotypically active: 1 (active)
WPMY1-TP53BP1-CLTA
  phenotypically active: 1 (active)
WPMY1-TUBA1B-RELA
  phenotypically active: 1 (active)

## COc1cc2c(cc1OCCCN1CCCC1)N=C(N)C21CCC1
A549-ACTB-RAB5A [1]
  lowest phenotypically active concentration: 9 µM
A549-GM130-SQSTM1 [2]
  lowest phenotypically active concentration: 9 µM
A549-TUBA1B-RELA [3]
  lowest phenotypically active concentration: 9 µM
A549-ACTB-RAB5A [5]
  phenotypically active: 1 (active)
A549-CANX-COX4
  phenotypically active: 0 (inactive)
A549-GM130-SQSTM1 [6]
  phenotypically active: 1 (active)
A549-TP53BP1-CLTA
  phenotypically active: 0 (inactive)
A549-TUBA1B-RELA [7]
  phenotypically active: 1 (active)
HepG2-ACTB-RAB5A [8]
  phenotypically active: 0 (inactive)
HepG2-CANX-COX4
  phenotypically active: 0 (inactive)
HepG2-GM130-SQSTM1
  phenotypically active: 0 (inactive)
HepG2-TP53BP1-CLTA
  phenotypically active: 0 (inactive)
HepG2-TUBA1B-RELA
  phenotypically active: 0 (inactive)
WPMY1-ACTB-RAB5A
  phenotypically active: 0 (inactive)
WPMY1-CANX-COX4
  phenotypically active: 0 (inactive)
WPMY1-GM130-SQSTM1 [9]
  phenotypically active: 0 (inactive)
WPMY1-TP53BP1-CLTA
  phenotypically active: 0 (inactive)
WPMY1-TUBA1B-RELA
  phenotypically active: 0 (inactive)

## c1ccc(CN(CC2=NCCN2)c2ccccc2)cc1 [antazoline]
A549-ACTB-RAB5A [1]
  lowest phenotypically active concentration: 3 µM
A549-GM130-SQSTM1 [2]
  lowest phenotypically active concentration: 9 µM
A549-TUBA1B-RELA [3]
  lowest phenotypically active concentration: 9 µM
A549-ACTB-RAB5A [5]
  phenotypically active: 1 (active)
A549-CANX-COX4
  phenotypically active: 0 (inactive)
A549-GM130-SQSTM1 [6]
  phenotypically active: 1 (active)
A549-TP53BP1-CLTA
  phenotypically active: 0 (inactive)
A549-TUBA1B-RELA [7]
  phenotypically active: 1 (active)
HepG2-ACTB-RAB5A [8]
  phenotypically active: 0 (inactive)
HepG2-CANX-COX4
  phenotypically active: 0 (inactive)
HepG2-GM130-SQSTM1
  phenotypically active: 0 (inactive)
HepG2-TP53BP1-CLTA
  phenotypically active: 0 (inactive)
HepG2-TUBA1B-RELA
  phenotypically active: 0 (inactive)
WPMY1-ACTB-RAB5A
  phenotypically active: 0 (inactive)
WPMY1-CANX-COX4
  phenotypically active: 0 (inactive)
WPMY1-GM130-SQSTM1 [9]
  phenotypically active: 0 (inactive)
WPMY1-TP53BP1-CLTA
  phenotypically active: 0 (inactive)
WPMY1-TUBA1B-RELA
  phenotypically active: 0 (inactive)

## CCN(CCO)CCCC(C)Nc1ccnc2cc(Cl)ccc12 (centres undefined) [hydroxychloroquine]
A549-ACTB-RAB5A [1]
  lowest phenotypically active concentration: 9 µM
A549-GM130-SQSTM1 [2]
  lowest phenotypically active concentration: 9 µM
A549-TUBA1B-RELA [3]
  lowest phenotypically active concentration: 9 µM
WPMY1-GM130-SQSTM1 [10]
  lowest phenotypically active concentration: 9 µM
A549-ACTB-RAB5A [5]
  phenotypically active: 1 (active)
A549-CANX-COX4
  phenotypically active: 0 (inactive)
A549-GM130-SQSTM1 [6]
  phenotypically active: 1 (active)
A549-TP53BP1-CLTA
  phenotypically active: 0 (inactive)
A549-TUBA1B-RELA [7]
  phenotypically active: 1 (active)
HepG2-ACTB-RAB5A [8]
  phenotypically active: 0 (inactive)
HepG2-CANX-COX4
  phenotypically active: 0 (inactive)
HepG2-GM130-SQSTM1
  phenotypically active: 1 (active)
HepG2-TP53BP1-CLTA
  phenotypically active: 0 (inactive)
HepG2-TUBA1B-RELA
  phenotypically active: 1 (active)
WPMY1-ACTB-RAB5A
  phenotypically active: 1 (active)
WPMY1-CANX-COX4
  phenotypically active: 1 (active)
WPMY1-GM130-SQSTM1 [9]
  phenotypically active: 1 (active)
WPMY1-TP53BP1-CLTA
  phenotypically active: 0 (inactive)
WPMY1-TUBA1B-RELA
  phenotypically active: 1 (active)
